Source: PubChem BioAssay AID1508600 (Functional Genomics Laboratory (NCATS/FGL), 2020)
Out of some 53,000 sequences screened, about 3,700 (7%) were called active. The entries come from a sample that favours actives as a whole. Unmarked numbers belong to inactive results.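 The calls were made as follows: active = gene knockdowns whose robust z-score for IL-1 alpha signal is at least 2 or at most -2, so actives lie on both sides; inactive = the rest.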

assay: Components of the Cytosolic LPS Sensing Pathway: Gene Identification via Genome-wide siRNA Screen; conditions: RAW264.7 macrophages, IL-1a HTRF, actives lie on both sides, screened at 100 nM (by protocol), cells primed 5 h with Pam3CSK4 first;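 also: robust z of the log signal after scaling to non-targeting control siRNA wells of the plate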
Method in brief: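 Using IL-1a HTRF as read-out, the screen measured release from RAW264.7 cells after 48h siRNA knockdown (100 nM), 5 h Pam3CSK4 priming and 24 h cytosolic LipidA. Values were expressed relative to negative-control wells as robust z-scores.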

Sequence	z-score
GGUCACUGAACCUAUUUCCTT against Arhgap15	-2.56 (active)
GGAAGAGCAGGCAUCCAUATT against Ranbp10	-0.294
GGUGUUUAAUAAUGUUGUCTT against Olfr976	-0.27
CGUACAACCUCAAGGUUCUTT against Lag3	-1.68
GGAUUACACACCUACGAUCTT against Taf10	-1.63
CGUGGUCAGCGAGAGAGAATT against Sohlh1	1.19
GGACCUGAAGGCUGAAAUUTT against Ing4	3.08 (active)
GGAAAUUGCUCAAAAAAGGTT against Asb3	0.725
CCUAAUCCUGAUAAUUCCATT against Niban2	-1.54
GGAUAUGCUCUCUUGGCUCTT against Ctsk	-2.07 (active)
GGAAUUUAUUCACCCAGACTT against Sirt2	-1.51
GGCGGUUAAUGACAAGAACTT against Sdk2	-0.0303
GGAGGUAUUUACCAAAGAUTT against Acer2	0.453
GGAAAAUAAGCAUAGUGAUTT against Spesp1	-0.35
CCUUAAUCGCAUCAAAUUATT against Slc1a3	2.35 (active)
GGGCUUACUGCUUAAUAGATT against Fundc2	0.481
GGCUAAGACCAAAACUUUATT against Cyp4f13	0.772
GCAUAAGCCUAAAAAUUCUTT against Ptprd	0.43
GGAAUGUUAACAAAGAGCATT against Sgcb	0.8
GGUCUUCUGUCCAUUAGUGTT against Pigc	0.14
GGCGGUGAAGUCUAAGGCATT against H1f5	1.54
CCGACUGCUCGUAAAUUCATT against Ndufa12	2.79 (active)

Sequence	z-score
GGAAAUAUUGUCAUCAUGGTT against Olfr1302	-0.483
CCUAUGUGCGUUCCAAGCATT against Eif5b	-0.432
GGAAUGUCACUUUGACUCUTT against Arxes1	-0.533
GGUGAACCUCAACAGACUCTT against Gtf3c4	-1.7
GGCAUUUCUUUCACUAGCUTT against Olfr618	0.833
GGAUAGACACUAGGAUCCUTT against Pdcd1lg2	0.721
GCAGUCGAAGCACUAAAAATT against Dnaaf2	0.412
GGAGAUGGCCGACUUCUAUTT against Coa8	0.934
GGCACCGCUAUUCAGAAUUTT against Fgf23	0.755
GCGGCAGAUCUUCGAUUUCTT against Nkain1	0.168
GGACCUGGUAUCUCUAUAUTT against Rasgrp4	-0.807
CCUUCGUGUUCACUUUAAGTT against Rpl17	-1.5
GCCAGGAAUCACAAGAGCUTT against Mtg1	0.571
GGGCAAGAACUACAUCUGCTT against Wdr18	-0.288
GGUGUCUUUCUUCACUCUUTT against Olfr862	0.225
GGAAAUGUUUACCUGCCAUTT against Zfp512	2.32 (active)
GGUCCAACGAUAUGUUGACTT against Cyp2c67	1.27
CCCAAACUGAAUUAAGCAGTT against Spata7	-0.515
GGUAUGAGCUGAUCAAGUATT against Slc27a2	1.67
GCUGAUCAUCCGUUUCACUTT against Hdc	-0.227
GGAAAAAAGGUCUGUAAAUTT against Ubl4b	0.223
GGGCAUGUUUAACGACAUUTT against Csf2ra	1.49

Sequence	z-score
UCUAUCUCAUUACUAUUGUTT against Olfr190	0.649
GGAUUCAGCAGCUUCAGAATT against Rex1bd	0.221
GGCUGUGCGUGUUACAAAATT against Erlin1	0.501
GGUGGAGAUCAAACCAGAGTT against Rps15	1.4
GGGAAUGGCUAAUGUUUAUTT against Stk38l	2.32 (active)
GGCCUUUUCUUCUUUUUGUTT against Mill1	0.653
GGGUAUGAGUGCAGACUAUTT against Zcchc9	0.803
GGUGAAAAGAUGCAGGUGATT against Atp1a3	-1.1
GGAAAGACCUAAGCAAUUATT against Klhl28	-0.287
CCCAGCUCUGUUUAAUGAUTT against Klf8	-0.449
CCUUGGAGAGAGAAGACAUTT against Rpp38	0.292
GAUGACUAGCUCUACUUUATT against Olfr738	-0.0882
CGUAGUACCCAUGAAUUACTT against Adora2a	4.87 (active)
GGACUUUGUACAUUGUUUUTT against Actb	2.2 (active)
GGUUAUGGAGACAAAGGAUTT against Sik1	-1.33
CCUCUUGAGGUCUCGUCAATT against Fam221b	-0.0968
GCUGGUGAUGACGUGUAUCTT against Slc32a1	0.357
CCAAGCGAAUGUCAAAAUATT against Fam163a	0.66
GGACUUGAAGAUGUACCAGTT against Il12a	0.427
GGCUCAAGACUUAAAUUCATT against Olfr1100	0.437
GGUAUCUUGAGAAGCCAAUTT against Stat3	-0.536
GGAGAUGAUGCCGUCAUUCTT against Chaf1b	1.97

Sequence	z-score
GCAGGUUAAGUAGCUGACATT against Dync1li2	-2.37 (active)
GCGCAAAAGGACCUAUGAGTT against Rela	-0.342
GGUGGCUUUAGGGAACAUUTT against Dctn3	0.369
GGAAAACAAGGAACAUGCGTT against Scgb1b2	0.138
CCUAUUCUUAACACCCUUGTT against Tfr2	0.891
GGUUAUAGAUGUAAAGUCUTT against Isg20l2	-0.847
CGCCACACACCAUCACAUUTT against Scap	-0.0743
CCUUAAUUGGGUUGAAUUCTT against Olfr878	2.44 (active)
GCAUAAGCGAAGAAGAAGUTT against Clk2	0.0795
GGAACUGGCCAAUUACUACTT against Rdm1	-1.29
CCCUUAAGUCUUUUUCCUATT against Celf2	-1.09
CGAGGAGUGGUAUUUUUACTT against Slc34a1	0.0248
GGACAAGAAGGAAAAGAAATT against Brd4	-3.25 (active)
CCCGGAUGAUGGAGAUAUUTT against Mnd1	-1
GCAUGUCGUCUGAGAAAGUTT against Pgr	-0.748
GGCAACACACUGUCAUUUCTT against Il9	-1.06
GCGGUUUCUUACCAAUAACTT against Cyp1a2	0.984
GGACAAAAACAAAUGUGAGTT against 4933417A18Rik	-2.43 (active)
GGAUCAAGGAGCAAGUGGUTT against B4galnt1	-1.7
GGAUUUGUUUUCAGAUGUGTT against Zfp329	-1.56
GCUAUACAAAGGCUACUCUTT against Hectd3	0.379
GGUGCAAUCAAAUGGAAUUTT against Nrf1	3.75 (active)

Sequence	z-score
CGUGUGUGUUAUGAAUCAATT against Tmem161a	0.984
GCUCGAACAUAGCAGCAAGTT against BC061195	-2.11 (active)
GGUUCAGUGCUUUGUGUUCTT against Il2rg	-0.541
CGCAGUUCAUCGCAUGAUUTT against Arhgef12	0.611
GGCAUCACUGAUGAAUGAATT against Pacsin2	-0.585
GGCCGAAUUGUGUCUUGGUTT against Dnmt3a	-1.71
GGAGAACAUAAUGAAAUCUTT against Fam50a	-0.0744
GGAAGAGCUUUCUGGAAAUTT against Ndrg2	0.226
GGUGAAUGAGGACUCUGGGTT against Dcps	-1.07
GGAAAUAUCCAAGAAUCCCTT against Bbs4	-0.0724
GGAAAGCACAUCCUCUUUGTT against Gpx6	1.02
CCCAUGAUCUGGAAGAGACTT against Il1a	-2.08 (active)
CCGCCGAUCUACUAGUGGUTT against Slc6a2	0.46
GGUCUUUGAGUCUACACAGTT against Pde4dip	-2.52 (active)
CCUUUGACGGCCAUGAGUATT against Muc6	-1.39
GGAUGAUGACAUUCACUUATT against Ntan1	-0.619
CCGAGUUUGGGAAUAACUUTT against Cacna1a	1.45
GGGAAGUGACCAUCAAGAATT against Slc8a3	2.56 (active)
GGAAAACAUUAAGAAGGGCTT against Ccn2	3.41 (active)
CCCAACAAAUACCACUACATT against Usp20	-1.39
GCAUGGUAUUAGAUGAUGATT against Nexn	-1.69
